Rows were chosen to be rich in hits. Some 1.2% of all compounds tested hit in one or more screens of this group.
BJeLR viability – BJeLR cell viability loss; BJeLR (HRASV12) viability, CellTiter-Glo ATP luminescence, 48 h; inhibition, % (no concentration beside the values); hit rate 0.17% among 300,000; in the data active = inhibition above about 50%
3CLpro inhibitor – SARS-CoV 3CLpro protease inhibition. hit rate 0.14% among 290,000. inhibition, % at 6 µM. recombinant SARS-CoV 3CLpro, quenched FRET peptide cleavage; in the data active = inhibition above about 12%
PrP UTR inh – suppresses PrP 5' UTR mRNA reporter expression. hit rate 0.35% among 340,000. AID 488862. cell-based PrP 5' UTR mRNA reporter, plate reader. inhibition, % (test concentration not listed); in the data active = inhibition above about 52%; note: 0 = median of the neutral control wells
SSB-PriA inh – K. pneumoniae PriA-SSBct interaction inhibition; AlphaScreen SSBct-PriA binding, biotinylated peptide; inhibition, % at 33 µM; hit rate 0.6% among 430,000; in the data active = inhibition mostly above about 37%, no sharp cut-off; inactive = mostly below about 20%;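 note: plate controls were negative control peptide for no effect and reference peptide for full effect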
PrPC surface inh – inhibitors of human cell surface prion protein PrPC; P04156; TR-FRET read-out; inhibition, % at 13.8 µM; hit rate 0.43% among 370,000; in the data active = inhibition above about 24%; note: 0% = median of the test wells and 100% = reference compound wells
* = called active by the depositor; i = inactive; . = no result shown; + = active, no number; ! = repeats disagree.

SMILES | BJeLR viability | 3CLpro inhibitor | PrP UTR inh | SSB-PriA inh | PrPC surface inh
CCOc1ccc(C(=O)NN=Cc2cccc3cccnc23)cc1 | . | . | . | 88.5* | .
COc1ccc(OC)c(S(=O)(=O)NCCCn2nc(-c3ccncc3)ccc2=O)c1 | . | . | . | -3.0 | .
CN1CCN(c2cc(N3CCc4ccccc4C3)c(F)cc2[N+](=O)[O-])CC1 | 1.1 | -0.7 | 0.0 | 40.6* | -29.2
O=C(CCNc1ccc(Cc2ccncc2)cc1)c1ccc([N+](=O)[O-])cc1 | -2.0 | 2.3 | -6.4 | 46.9* | -12.8
O=S(=O)(NCc1ccc(C(O)c2ccsc2)s1)c1ccc2c(c1)CCCC2 (stereo not given) | . | . | . | -21.0 | .
O=C(c1cccc(F)c1)N(CCCn1ccnc1)c1nc2ccc(Cl)cc2s1 | . | . | . | 52.0* | .
Cc1ccc(-c2cc(-c3ccc(C)cc3)[n+](-c3ccccc3)c(-c3ccc(C)cc3)c2)cc1 | 67.5* | . | 46.1 | 2.2 | .
O=[N+]([O-])c1c(Nc2ccccn2)cc(Cl)c2nonc12 | 111.8* | 3.1 | -17.2 | -5.5 | -7.6
Cc1cc(C2(c3ccc(O)c(C)c3)OC(=O)c3ccccc32)ccc1O | -1.6 | 0.4 | -17.8 | 3.8 | 2.2
CCOc1ccccc1NC(=O)Nc1ccccn1 | -5.3 | -4.2 | -17.0 | -14.0 | -5.4
N#Cc1nc(Cc2ccccc2)oc1NCc1ccccc1Cl | 2.3 | 3.3 | -15.9 | 40.1* | 5.6
Cc1ccc(C(=O)Nc2nc(-c3ccccn3)cs2)cc1S(=O)(=O)N1CCCCC1 | . | . | . | 64.5* | .
O=C(N/N=C/c1cccc2nccnc12)c1ccccc1O | 7.1 | -4.0 | -16.9 | i | 6.6
Cc1nc(C(=O)Nc2nc(-c3ccccn3)cs2)nn1-c1ccc(F)cc1 | . | . | . | 90.4* | .
CN(C)CCCn1cnc2c(c1=N)C(c1ccccc1)c1ccc3ccccc3c1O2 (stereo not given) | 41.5 | -19.9 | -38.5 | 51.0* | -19.0
Cc1ccnc2c1ccc1c(C)ccnc12 | . | . | 54.5* | 98.2* | .
COc1ccc2nc(NC(=O)c3ccoc3C)sc2c1 | 75.4* | 0.5 | -105.4 | -12.3 | 5.3
O=C(c1ccc2c(c1)OCCO2)N(CCCn1ccnc1)c1nc2ccc(F)cc2s1 | . | . | . | 37.0* | .
N#Cc1c(NC(=O)c2ccccc2Cl)n(Cc2ccccc2)c2nc3ccccc3nc12 | . | 1.4 | -10.3 | 53.3* | 2.4
COc1cccc2oc3cc(C#CC4(O)CCCCC4)ccc3c(=O)c12 | 2.2 | -1.9 | -22.7 | 3.0 | -3.2
CCCCn1c(N)c(N(CCOC)C(=O)CSCc2cccc(C)c2)c(=O)[nH]c1=O | -13.3 | . | -8.0 | 49.3* | 3.2
O=C(Nc1nnc(-c2ccncc2)o1)C1CC1 | . | . | . | -10.0 | .
CC1=CC(C)(C)Nc2ccccc21 | 0.7 | -6.7 | -0.3 | 53.5*! | 7.8
CC(C)(C)c1ccc(-c2nn3c(-c4ccccn4)nnc3s2)cc1 | . | . | . | 9.7 | .
COc1ccc(C(=O)OCCN2CCN(S(=O)(=O)c3ccc(C)cc3)CC2)cc1OC | . | . | . | 4.0 | .
SMILES | BJeLR viability | 3CLpro inhibitor | PrP UTR inh | SSB-PriA inh | PrPC surface inh
FC(F)(F)c1nnc2c(Sc3ccccc3)nc3ccc(Cl)cc3n12 | 61.5* | 3.8 | -12.0 | 0.8 | -6.8
COc1ccc(-c2cc3cc4c(cc3cn2)OCO4)cc1 | . | . | -6.9 | 0.1 | 6.3
CS(=O)(=O)c1nc(-c2ccccc2)cc(C(F)(F)F)n1 | 17.5 | 3.4 | -6.1 | 8.5 | 28.9*
COc1cc(S(=O)(=O)Nc2ccc(C(=O)O)cc2)c(C)cc1C | . | . | . | -18.0 | .
CC(C)NS(=O)(=O)c1ccc(C(C)(C)C)cc1 | . | . | . | -6.0 | .
COc1ccc(C(CC(=O)c2ccco2)Sc2cccc3cccnc23)cc1OC (stereo not given) | . | . | . | 81.0* | .
O=C1C2=C(Nc3ccccc3SC2c2ccco2)c2ccccc21 (stereo not given) | -1.1 | 7.3 | -24.1 | 48.0* | -23.7
CNc1nn(CC(=O)N2CCN(c3ccccc3OC)CC2)c(N)c1-c1nc(-c2ccccc2)no1 | . | . | . | 5.0 | .
CSc1ccc(Cl)c(C(=O)Nc2ccc(Cl)cn2)c1 | 9.5 | 2.5 | -11.8 | -10.8 | 9.8
CCN1CCN(c2oc(-c3ccccc3C)nc2S(=O)(=O)c2ccccc2)CC1 | . | . | -10.0 | 38.6* | 0.3
O=C1c2cccnc2-c2ncccc21 | 0.5 | -0.5 | 0.6 | 37.0*! | -6.0
Cc1ccc(Nc2cnn(C34CC5CC(CC(CC(=O)O)(C5)C3)C4)c(=O)c2Cl)cc1 | -1.6 | 12.2* | -15.4 | -8.8 | -6.3
COc1cnc(-c2ccccn2)nc1Oc1ccc(Cl)c2ccccc12 | -2.7 | 1.5 | 8.9 | 0.4 | 0.3
c1ccc2nc(N3CCCC3)c(N3CCCC3)nc2c1 | 28.7 | 3.3 | -5.8 | -19.8 | -4.4
N#Cc1nc(Cc2ccccc2)oc1NCc1cccnc1 | -7.2 | -1.0 | -16.5 | -4.2 | 1.7
CC(C)OC(=O)CC(=O)CSc1nc2c(c(-c3cccs3)c1C#N)CCC2 | 5.4 | -0.1 | -27.9 | -24.1 | -1.2
Nc1[nH]n(-c2ccccc2)c(=O)c1N=Nc1ccccc1 | 0.2 | -2.2 | -56.9 | 74.8* | 2.4
COc1ccccc1N=Nc1ccc(N)c(C)c1 | -1.4 | 4.3 | -16.2 | 72.7* | -9.5
Cc1cccc(CSc2cccc3cccnc23)c1 | 10.2 | 5.0 | -19.5 | 94.5* | 9.4
CCOC(=O)CNC(=O)CSc1nc(Cc2cccs2)nc2ccccc12 | -2.7 | -1.3 | -12.5 | 3.1 | -3.3
O=C(CSc1ccccc1)N(CCCn1ccnc1)c1nc2c(Cl)cccc2s1 | . | . | . | 1.0 | .
N#CCSc1cccc2cccnc12 | . | . | . | 84.5* | .
O=C(N/N=C/c1cccc2cccnc12)c1ccccc1O | 19.1 | -0.8 | -10.5 | + | -8.8
Cc1ccc2[nH]c3c(c2c1)CCCC3NC(=O)CCl (stereo not given) | 59.9* | -2.5 | 10.2 | 14.5 | .
COc1ccc(Cc2nnc(NN=C(C)c3ccccc3)[nH]c2=O)cc1OC | . | . | . | 4.1 | .
SMILES | BJeLR viability | 3CLpro inhibitor | PrP UTR inh | SSB-PriA inh | PrPC surface inh
CC(=O)Nc1ccc2ccccc2c1 | -1.3 | -0.5 | -13.9 | -1.6 | .
O=C(Nc1nc(-c2ccco2)cs1)c1ccc(N2CCOCC2)nn1 | . | . | . | -8.0 | .
OC(c1ccccn1)(c1ccccn1)c1ccccn1 | 9.4 | -3.0 | -38.3 | 79.2* | 4.1
COCc1c(C(C)C)nc(C(C)C)c(/C=C/[C@@H](O)C[C@@H](O)CC(=O)O)c1-c1ccc(F)cc1 | 72.5* | . | . | . | .
COc1ccc(-c2csc(NC(=O)Cc3ccc(F)cc3)n2)c(OC)c1 | . | . | . | -3.0 | .
CSc1nccn2nc(-c3ccc(F)cc3)cc12 | . | . | . | -16.0 | .
CCOC(=O)C1CCN(C(=O)c2ccc3c(c2)NC(=O)/C(=C/c2ccccc2)S3)CC1 | 3.6 | 6.5 | -10.6 | 4.6 | 3.5
O=C(NCc1ccccc1)c1nc(S(=O)(=O)Cc2ccccc2)ncc1Cl | 26.2 | -3.9 | -15.9 | -13.0 | 5.0
O=C(CCc1csc2nc(-c3ccccc3)cn12)NCc1cccs1 | . | . | . | 14.0 | .

Bioassay records: PubChem BioAssay, several laboratories
